# From PubChem BioAssay
# NLRP3 yeast inh – NALP3 inhibition in yeast. actives 0.39% (n = 330,000). inhibition, % at 10 µM. Yeast reconstituted NLRP3/ASC/caspase-1, beta-gal luminescence, 24 h;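 active = inhibition of 50% or more; inactive = inhibition below 50%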;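 note: plate controls were induced DMSO wells for no effect and uninduced yeast grown without galactose for full effect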
# TIM10 inh – inhibits growth of TIM10 yeast strain | S. cerevisiae TIM10 strain growth, BacTiter-Glo luminescence, 24 h | inhibition, % at 10 µM | actives 1.4% (n = 330,000) | AID 463195;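 active = inhibition of 40% or more at the single tested concentration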;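 note: wild-type TIM10 isogenic control strain grown at permissive 25 °C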
# tim23-1 inh – growth inhibitors of tim23-1 mutant yeast | inhibition, % at 20 µM | actives 1.3% (n = 330,000) | S. cerevisiae tim23-1 growth, BacTiter-Glo luminescence, 24 h | AID 463212;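 active = growth inhibition of the mutant yeast at or above 50%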;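 note: temperature-sensitive mutant grown at 25 °C; plate controls were DMSO-treated mutant yeast for no effect and medium wells lacking yeast for full effect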
# tim10-1 inh – inhibits growth of tim10-1 mutant yeast; AID 463190; actives 2.2% (n = 330,000); S. cerevisiae tim10-1 ts strain growth, BacTiter-Glo, 24 h; inhibition, % at 20 µM;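 active = inhibition of at least 40%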;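 note: mutant grown at 25 °C; 0% = DMSO wells with yeast and 100% = wells holding no yeast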
# Yeast superoxide – yeast age-related superoxide inhibition as caloric restriction mimetic; AID 2690; S. cerevisiae aged cells, superoxide DHE fluorescence; active compounds read low; superoxide response (% of plate mean), % at 10 µM; actives 0.18% (n = 330,000);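 active = superoxide response under a set limit, about three screen SD below normal, cut at about 65% in these data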;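 note: yeast aged for seven days with compound at 30 °C before DHE staining; 100% = average MFI of all compound-treated wells on the plate with controls excluded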
# NALP3 confirm – NALP3 inhibition confirmation in yeast. shares compounds with NLRP3 yeast inh. yeast expressing human NALP3, luminescence. inhibition, % at 10 µM. actives 81% (n = 1,300). AID 435006; in the data active = inhibition above about 48%
# Casp1 ASC ctr – caspase-1-ASC yeast counter-screen hit. shares compounds with NLRP3 yeast inh. yeast expressing Caspase-1-ASC, luminescence counter screen. actives 66% (n = 1,000). inhibition, % at 10 µM
# NALP3 yeast rt – confirmation retest of NALP3 inhibitors in yeast; shares compounds with NLRP3 yeast inh; actives 53% (n = 1,000); yeast expressing human NALP3, luminescence read-out; inhibition, % at 10 µM
# The depositor's hits bear a star; nt = not tested or not shown. Only some compounds are listed: those with a hit (about 3.8% of all), similar ones and a draw of the others. Cut-off read from the data, not from the text of the source, unless noted: active = inhibition above about 50%; inactive = the rest.
SMILES,NLRP3 yeast inh,TIM10 inh,tim23-1 inh,tim10-1 inh,Yeast superoxide,NALP3 confirm,Casp1 ASC ctr,NALP3 yeast rt
Cc1ccc(Sc2cc(C)nc(-c3ccccn3)n2)cc1,51.1*,23.7,46.2,22.3,101.0,43.3,65.3*,49.5
Cc1nn(Cc2ccccc2)c(C)c1NC(=O)c1cc(-c2ccco2)on1,18.6,-4.1,25.3,21.2,90.3,nt,nt,nt
O=C1C2C3C=CC(C3=C3CCCCC3)C2C(=O)N1c1ccccc1 (stereo unspecified),57.7*,17.2,11.0,14.3,102.3,65.0*,39.8,30.1
Nc1c(-c2ccccc2)cnn1-c1cccc(C(F)(F)F)c1,59.6*,-41.4,-15.6,-24.8,102.0,62.3*,61.9*,52.9*
Cc1cc(S(=O)(=O)N2CCCCCC2)c(Cl)cc1Cl,61.4*,1.0,-5.1,2.5,105.4,64.3*,70.5*,49.8
CCOc1ccc(C(=O)c2cc([N+](=O)[O-])ccc2Cl)cc1,67.1*,-16.7,29.8,2.3,98.5,67.2*,72.3*,69.2*
O=[N+]([O-])c1cccnc1S(=O)(=O)c1ccccc1,57.7*,-5.4,9.2,22.3,105.2,63.1*,50.3*,38.8
O=C(C1CCCO1)N1CCN(S(=O)(=O)c2cc(F)ccc2F)CC1 (stereo unspecified),-0.1,-2.8,9.9,9.3,96.5,nt,nt,nt
O=C(O)C1=C[C@@H](C2CCCCC2)C[C@@H](OCc2ccc(CO)cc2)O1,24.1,1.2,-4.0,1.1,106.8,nt,nt,nt
CCC(=O)c1ccc(OCC(=O)N2CCN(c3ncccn3)CC2)cc1,22.5,15.0,16.1,6.6,103.2,nt,nt,nt
COc1ccc(CNCC(O)COc2ccc(C(C)(C)c3ccccc3)cc2)cc1 (stereo unspecified),52.8*,-11.5,38.3,-7.5,95.3,76.0*,nt,nt
Cc1ccc(N=CC2=C(O)CC(C)(C)CC2=O)nc1,10.3,-3.0,1.0,7.6,105.2,nt,nt,nt
Cc1cccc(NC(=O)c2cnc3sccn3c2=O)c1,56.4*,24.7,40.1,2.5,100.0,66.2*,52.2*,46.0
O=C(NCCCCc1ccccc1)c1ccccc1F,54.1*,-24.2,8.6,-6.7,98.6,62.5*,53.1*,44.0
CCC[N+](CC#CCO)(CC#Cc1ccccc1)CCC,10.3,3.8,5.0,2.5,107.3,nt,nt,nt
Cc1[nH]cnc1CSCCN,57.6*,10.4,11.3,2.1,108.0,69.4*,53.6*,65.2*
c1ccc2oc(SCc3cn4ccccc4n3)nc2c1,55.7*,5.1,38.7,17.4,105.3,68.5*,69.2*,53.2*
Cc1ccc(NC(=O)CCC(=O)NNC(=O)Cc2ccccc2)cc1C,18.7,0.5,10.9,0.8,84.8,nt,nt,nt
COC(=O)CSc1nnc(CNc2ccc(Cl)cc2)n1-c1ccccc1,7.7,14.5,-272.2,-22.0,104.1,nt,nt,nt
Cc1ccc(NC(=O)c2cc3ccccc3o2)cc1Cl,50.4*,37.8,46.8,-4.2,105.2,67.8*,39.1,40.4
Nc1c(-c2cccc(Cl)c2)cnn1-c1cccc(C(F)(F)F)c1,53.5*,16.8,30.9,17.3,102.4,72.5*,65.0*,50.2*
COc1cc(NC(=O)CN2C(=O)CN(C)C2=O)c(C)cc1[N+](=O)[O-],81.4*,6.8,-19.2,12.1,111.5,33.8,nt,nt
C=C(CC[C@@H](O)C(C)(C)O)[C@H]1CC[C@]2(C)[C@@H]1CCC1[C@@]3(C)CCC(=O)C(C)(C)C3CC[C@]12C (stereo partly specified),54.4*,-8.8,16.6,3.5,83.3,45.6,51.9*,37.5
O=S(=O)(Oc1ccc(Cl)cc1)c1cccc2cccnc12,58.5*,-14.1,15.2,4.4,85.4,54.0*,71.5*,60.6*
CC(C)(C)c1ccc(/C=C2\Oc3cc(O)ccc3C2=O)cc1,7.4,19.2,21.1,15.9,114.2,nt,nt,nt
SMILES,NLRP3 yeast inh,TIM10 inh,tim23-1 inh,tim10-1 inh,Yeast superoxide,NALP3 confirm,Casp1 ASC ctr,NALP3 yeast rt
Cc1ccc(NC(=O)COc2cccc(-n3cnnn3)c2)cc1S(=O)(=O)N1CCOCC1,14.0,7.3,0.3,-10.4,84.8,nt,nt,nt
COc1ccc(C(=O)c2no[n+]([O-])c2C(=O)c2ccc(OC)cc2)cc1,69.5*,4.3,32.0,7.3,71.3,79.8*,80.6*,61.9*
CCCOc1ccc(C(=O)Nc2ccc(Cl)cn2)cc1,35.6,-14.2,5.7,-6.5,102.1,nt,nt,nt
CCN1/C(=C\C=C(C(C)=O)C(C)=O)Sc2ccccc21,28.0,20.2,8.3,6.6,98.7,nt,nt,nt
COc1cc2c(cc1OC)CN(C(=O)C1CCC(=O)N(CCCN3CCOCC3)C1)CC2 (stereo unspecified),-2.1,-2.1,-0.4,-0.5,84.1,nt,nt,nt
O=C1c2ccsc2SCCN1Cc1ccc(Cl)cc1,79.4*,-2.2,35.4,10.4,89.7,83.5*,88.4*,79.8*
Cc1c(C)n(CCc2c[nH]c3ccccc23)ccc1=O,-7.1,-1.3,-1.2,-1.2,100.3,nt,nt,nt
NCCc1nnc(SCC(=O)Nc2cccc(Cl)c2)o1,52.4*,-2.1,6.1,0.6,92.4,75.0*,56.8*,68.4*
CCOc1ccccc1NS(=O)(=O)c1cn(C)nc1C,0.6,6.9,-31.0,4.2,104.2,nt,nt,nt
C=C(C)C1Cc2nc(N)nc(C)c2C1 (stereo unspecified),-1.1,4.4,-7.6,3.3,123.7,nt,nt,nt
COc1cc(NC(C(=O)Nc2cccc(C(C)=O)c2)c2ccccc2)cc(OC)c1OC (stereo unspecified),24.7,13.8,24.7,5.3,90.8,nt,nt,nt
O=C(N/N=C/c1ccco1)c1cc(-c2ccccc2)nc2ccccc12,11.3,21.4,32.4,20.0,78.4,nt,nt,nt
CCOC(=O)Nc1ccc(S(=O)(=O)NC2CCCCC2)cc1,56.8*,-2.0,6.8,-4.8,70.8,68.4*,nt,nt
Cc1ccc(N2C(=O)C3N=NN(CC(=O)N4N=C(c5ccccc5)CC4c4ccccc4)C3C2=O)cc1 (stereo unspecified),65.4*,19.9,23.8,4.2,116.3,60.8*,17.9,36.5
CCn1c2ccccc2c2cc(CNCCCN3CCOCC3)ccc21,17.3,-202.8,-27.0,-232.9,106.2,nt,nt,nt
O=C(Nc1ccccc1)c1cc2ccccc2o1,52.4*,-5.1,35.4,-8.7,92.0,50.8*,53.1*,53.0*
C/C(=N\Nc1ncc(Br)cn1)c1cccc([N+](=O)[O-])c1,50.7*,-1.7,28.8,13.1,110.7,61.0*,63.5*,49.2
O=C(NCCCCc1ccccc1)c1ccc(Br)cc1,58.7*,-59.9,3.4,-26.4,98.5,60.8*,37.3,35.9
Cc1ccc(-n2c(-c3ccccc3)c[nH]c2=S)cc1,55.9*,-20.1,11.7,-5.6,96.6,28.1,nt,nt
Cc1ccc(CN2CCSc3sccc3C2=O)cc1,81.2*,-24.6,16.1,-14.9,82.8,74.3*,89.3*,77.4*
CCn1c(O)c(C=NCc2ccccc2)sc1=S,19.1,15.8,14.3,15.1,93.0,nt,nt,nt
O=C(Nc1ccc(Nc2ccccc2)cc1)C(Cl)(Cl)Cl,60.7*,28.9,43.0,-52.7,92.5,68.0*,nt,nt
